Measurements as given in PubChem BioAssay (NCI).
This is part of a sample that, as a whole, favours compounds with a hit. Of some 83,000 tested, about 20% had one in any assay.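 Assay: single dose, 48 h. Readout: percent growth (0 = no net growth; negative = cell death). Active: <10.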 The source made the active and inactive calls.

Legend:
Assay in all cases: NCI-60 one-dose screen, 48 h (100 = growth as untreated, 0 = no growth, -100 = all killed)
Settings in all cases: 10 µM unless noted
HCT-15 colon = tested on: HCT-15 colon
HT29 colon = tested on: HT29 colon
SNB-75 CNS = tested on: SNB-75 CNS
SNB-19 CNS = tested on: SNB-19 CNS
U251 CNS = tested on: U251 CNS
PC-3 prostate = tested on: PC-3 prostate
SK-MEL-5 melanoma = tested on: SK-MEL-5 melanoma
UACC-62 melanoma = tested on: UACC-62 melanoma
LOX IMVI melanoma = tested on: LOX IMVI melanoma
SK-MEL-28 melanoma = tested on: SK-MEL-28 melanoma

Measured: growth

COc1cc(NC(C)CCCNC(C)C)c2ncccc2c1OC (stereo not given)
inactive: HCT-15 colon 99.3% | HT29 colon 120% | SNB-75 CNS 87.6% | SNB-19 CNS 93% | U251 CNS 92% | PC-3 prostate 90.8% | SK-MEL-5 melanoma 97.9% | UACC-62 melanoma 85% | LOX IMVI melanoma 83.5% | SK-MEL-28 melanoma 108%

CCOC(=O)c1[nH]c(=O)c2c(C)nc(-c3ccccc3)cc2c1O
inactive: HCT-15 colon 100% | HT29 colon 113% | SNB-75 CNS 118% | SNB-19 CNS 104% | U251 CNS 117% | PC-3 prostate 72.1% | SK-MEL-5 melanoma 96.7% | UACC-62 melanoma 109% | LOX IMVI melanoma 112% | SK-MEL-28 melanoma 105%

CC1=Nc2cnc(Nc3ccc(OCCN4CCCCC4)cc3)nc2Nc2ccccc21
active: SNB-75 CNS 9.67%
inactive: HCT-15 colon 27.8% | HT29 colon 50.6% | SNB-19 CNS 87.8% | U251 CNS 76.6% | PC-3 prostate 48.7% | SK-MEL-5 melanoma 69.2% | UACC-62 melanoma 85.7% | LOX IMVI melanoma 47.6% | SK-MEL-28 melanoma 99.3%

COCCn1cc(-c2nc(-c3cc4cccnc4n3CCOC)cs2)c2cc(OC)ccc21
inactive: HCT-15 colon 17% | HT29 colon 21.9% | SNB-75 CNS 62.6% | SNB-19 CNS 91.1% | U251 CNS 69.8% | PC-3 prostate 29.3% | SK-MEL-5 melanoma 36.7% | UACC-62 melanoma 80.7% | LOX IMVI melanoma 15.4% | SK-MEL-28 melanoma 87.2%

COc1ccc(-c2nc(/C=C3\SC(=NCc4ccccc4)NC3=O)c3ccccn23)cc1
inactive: SNB-19 CNS 16% | PC-3 prostate 13.7%
active: HCT-15 colon 0.0387% | HT29 colon -70.4% | SNB-75 CNS -46.8% | U251 CNS -43.6% | SK-MEL-5 melanoma -78.4% | UACC-62 melanoma -49.7% | LOX IMVI melanoma -76.4% | SK-MEL-28 melanoma -43.9%

CCCCCCCCCCCCCCCCCCOc1ccccc1CC(=O)NCC[N+]1(C)CCCC1
active: HT29 colon 8.69% | U251 CNS 6.79% | PC-3 prostate 4.91%
inactive: HCT-15 colon 93.9% | SNB-75 CNS 45% | SNB-19 CNS 35.2% | SK-MEL-5 melanoma 73% | UACC-62 melanoma 43.2% | LOX IMVI melanoma 53.4% | SK-MEL-28 melanoma 84.2%

O=C(O)c1ccc(-n2cc(/C=N/Nc3ccc(F)cc3)c(-c3cc4ccccc4oc3=O)n2)cc1
inactive: HCT-15 colon 33.9% | HT29 colon 91% | SNB-75 CNS 85.6% | SNB-19 CNS 89.2% | U251 CNS 104% | PC-3 prostate 69.8% | SK-MEL-5 melanoma 93.6% | UACC-62 melanoma 46.1% | LOX IMVI melanoma 46.6% | SK-MEL-28 melanoma 92.3%

CC(C)(C)n1cc(-c2ccnc(NCCNS(=O)(=O)c3cccc(F)c3)c2)c(-c2ccccc2)n1
inactive: HCT-15 colon 62.5% | HT29 colon 41.4% | SNB-75 CNS 85.2% | SNB-19 CNS 89.3% | U251 CNS 67.5% | PC-3 prostate 80.3% | SK-MEL-5 melanoma 72.3% | UACC-62 melanoma 81.7% | LOX IMVI melanoma 85.1% | SK-MEL-28 melanoma 102%

COc1cc(OC)c2sc(-c3ccc(-n4cncc4-c4ccc(OC)c(OC)c4)cc3)nc2c1
inactive: HCT-15 colon 17.8% | HT29 colon 35.1% | SNB-75 CNS 87.1% | SNB-19 CNS 67.1% | U251 CNS 46% | PC-3 prostate 27.6% | SK-MEL-5 melanoma 22.5% | UACC-62 melanoma 53.4% | LOX IMVI melanoma 59.1% | SK-MEL-28 melanoma 71.8%

C#Cc1cccc(Nc2ncnc3ccc(-c4cncc(NS(C)(=O)=O)c4)cc23)c1
active: U251 CNS 4.32% | SK-MEL-5 melanoma -75.7% | LOX IMVI melanoma 7.21%
inactive: HCT-15 colon 55.9% | HT29 colon 20.7% | SNB-75 CNS 30.6% | SNB-19 CNS 35.2% | PC-3 prostate 26.8% | UACC-62 melanoma 33.4% | SK-MEL-28 melanoma 41.4%

Oc1ccc(CN2CCC(N3CCCCC3)CC2)c2cccnc12
inactive: HCT-15 colon 18% | HT29 colon 105% | SNB-75 CNS 25.4% | SNB-19 CNS 23.7% | U251 CNS 17.6% | PC-3 prostate 17.9% | UACC-62 melanoma 14.9% | LOX IMVI melanoma 17.8% | SK-MEL-28 melanoma 33.4%
active: SK-MEL-5 melanoma -29.4%

Brc1c2c(c(Br)c3ccccc13)CCCC2
inactive: HCT-15 colon 112% | HT29 colon 85.2% | SNB-75 CNS 97.8% | SNB-19 CNS 96.4% | U251 CNS 91.2% | PC-3 prostate 93.6% | SK-MEL-5 melanoma 98.3% | UACC-62 melanoma 84.9% | LOX IMVI melanoma 100% | SK-MEL-28 melanoma 101%

O=C(c1ccc(-c2ccccc2)cc1)c1ccc([N+](=O)[O-])cc1
inactive: HCT-15 colon 103% | HT29 colon 104% | SNB-75 CNS 105% | SNB-19 CNS 101% | U251 CNS 99% | PC-3 prostate 86.7% | SK-MEL-5 melanoma 97.3% | UACC-62 melanoma 92.7% | LOX IMVI melanoma 98.4% | SK-MEL-28 melanoma 122%

CC1=C(Nc2ccc(N3CCN(C)CC3)cc2)C(=O)c2cncnc2C1=O
active: LOX IMVI melanoma -13.6%
inactive: HCT-15 colon 94.2% | HT29 colon 112% | SNB-75 CNS 131% | SNB-19 CNS 97.3% | U251 CNS 83.6% | PC-3 prostate 21.7% | SK-MEL-5 melanoma 81.5% | UACC-62 melanoma 93.8% | SK-MEL-28 melanoma 121%

Nc1c(C(=O)Nc2ccccc2Cl)sc2nc3c(cc12)C(O)CCC3 (stereo not given)
inactive: HCT-15 colon 30.5% | SNB-75 CNS 22.9% | SNB-19 CNS 41.6% | U251 CNS 29.4% | PC-3 prostate 36.8% | SK-MEL-5 melanoma 21.4% | UACC-62 melanoma 47.9% | LOX IMVI melanoma 45.5% | SK-MEL-28 melanoma 79.2%
active: HT29 colon 6.13%

O=[N+]([O-])C1C(c2ccccc2)C12c1ccccc1-c1ccccc12 (stereo not given)
inactive: HCT-15 colon 17.5% | SNB-75 CNS 29% | SNB-19 CNS 43.3% | PC-3 prostate 12.2% | UACC-62 melanoma 17.8% | SK-MEL-28 melanoma 49.2%
active: HT29 colon -13.4% | U251 CNS -15.2% | SK-MEL-5 melanoma -16.5% | LOX IMVI melanoma -44.4%

Cn1ccnc1C(=O)C(=O)Nc1ccc(CC(=O)Nc2ccccc2)cc1
inactive: HCT-15 colon 96.9% | HT29 colon 107% | SNB-75 CNS 92.2% | SNB-19 CNS 96.5% | U251 CNS 108% | PC-3 prostate 107% | SK-MEL-5 melanoma 101% | UACC-62 melanoma 95.5% | LOX IMVI melanoma 100% | SK-MEL-28 melanoma 107%

CC(C)c1ccc(NC(=O)Nc2ccc(NC(=O)CCCC(=O)NOCc3ccccc3)cc2)cc1
inactive: HCT-15 colon 99.8% | HT29 colon 79.4% | SNB-75 CNS 80.2% | SNB-19 CNS 91.3% | U251 CNS 85.6% | PC-3 prostate 93.3% | SK-MEL-5 melanoma 83.8% | UACC-62 melanoma 89.2% | LOX IMVI melanoma 82.2% | SK-MEL-28 melanoma 94.4%

O=C(Nc1ccc(-c2nc(N3CCOCC3)c3cccn3n2)cc1)Nc1cccnc1
active: HCT-15 colon 6.69% | HT29 colon 7.6% | SNB-75 CNS -26.5% | SNB-19 CNS 5.92% | U251 CNS 7.85% | PC-3 prostate 3.8% | SK-MEL-5 melanoma -71.5% | UACC-62 melanoma -28.6% | LOX IMVI melanoma -1.37% | SK-MEL-28 melanoma -17.3%

COc1cc(C(=O)n2nc(N3CCN(C)CC3)c3cc(N)ccc32)cc(OC)c1OC
inactive: HCT-15 colon 37% | HT29 colon 86.8% | SNB-75 CNS 39.9% | SNB-19 CNS 35.2% | U251 CNS 31.2% | PC-3 prostate 50.1% | SK-MEL-5 melanoma 27.3% | UACC-62 melanoma 26.2% | LOX IMVI melanoma 35.5% | SK-MEL-28 melanoma 65.8%

CCCCCCCCCCCCCCCC(N)c1ccccc1 (stereo not given)
active: HCT-15 colon -73.9% | HT29 colon -65.3% | U251 CNS -93.2% | PC-3 prostate 5.14% | LOX IMVI melanoma -100%
inactive: SNB-75 CNS 66.2% | SNB-19 CNS 23.9% | SK-MEL-5 melanoma 87.8% | UACC-62 melanoma 79.2% | SK-MEL-28 melanoma 85.3%

CC(C)OC(=O)c1ccc2[nH]c(O)c(C(=Nc3ccc(N(C)C(=O)CN4CCN(C)CC4)cc3)c3ccccc3)c2c1
active: HCT-15 colon -14.4% | HT29 colon -48.1% | SNB-75 CNS -98.1% | SNB-19 CNS 1.52% | U251 CNS -90.5% | PC-3 prostate 9.18% | SK-MEL-5 melanoma -95.4% | UACC-62 melanoma -44.1% | LOX IMVI melanoma -96.7% | SK-MEL-28 melanoma -54.4%

N=C(N)c1ccc(-c2ccc(-c3ccc(F)cc3)o2)o1
active: HCT-15 colon -0.304% | HT29 colon -20.3% | U251 CNS -11.7% | LOX IMVI melanoma -61.6%
inactive: SNB-75 CNS 20% | SNB-19 CNS 26.7% | PC-3 prostate 19.3% | SK-MEL-5 melanoma 21.7% | UACC-62 melanoma 57.5% | SK-MEL-28 melanoma 65.1%

COC(=O)[C@]1(C)CCC[C@]2(C)[C@H]3C[C@H]4C(C(C)C)=C[C@]3(CC[C@H]21)[C@H]1[C@@H]4[C@@H](OCCC#N)CC[C@@H]1OCCC#N
inactive: HCT-15 colon 29.9% | SNB-75 CNS 75.6% | SNB-19 CNS 52.3% | U251 CNS 33.3% | SK-MEL-5 melanoma 26.2% | UACC-62 melanoma 39.5% | LOX IMVI melanoma 59.7% | SK-MEL-28 melanoma 61.9%
active: HT29 colon 6.91% | PC-3 prostate 2.36%

CN(C)c1ccc(/C=C/C(=O)c2ccc(-n3cc(CN4CCN(c5cc6c(cc5F)c(=O)c(C(=O)O)cn6C5CC5)CC4)nn3)cc2)cc1
inactive: HCT-15 colon 63.4% | HT29 colon 28% | SNB-75 CNS 68.1% | SNB-19 CNS 31.6% | U251 CNS 16.5% | PC-3 prostate 57.4% | SK-MEL-5 melanoma 79% | UACC-62 melanoma 55.8% | LOX IMVI melanoma 20.3% | SK-MEL-28 melanoma 68%

CCN1CCN(c2cc(C(=O)Nc3nc(-c4cc(OC)c(OC)c(OC)c4)cs3)cc(C(F)(F)F)c2)CC1
inactive: HCT-15 colon 36.4% | HT29 colon 18.3% | SNB-75 CNS 57% | SNB-19 CNS 80.7% | U251 CNS 60.9% | PC-3 prostate 57.1% | SK-MEL-5 melanoma 53.7% | UACC-62 melanoma 75.4% | LOX IMVI melanoma 38.6% | SK-MEL-28 melanoma 51.8%
